Laboratory results reported in the supplement of paper PMC12067093, “Discovery and optimisation of a covalent ligand for TRIM25 and its application to targeted protein ubiquitination” (Chemical Science, 2025).
About 21,000 targets were measured; listed, in parts, are those with the largest changes and a random draw of the rest.

Compound: Cc1cc(ccc1-c1ccccc1)C(=O)N1CCCN(CC1)C(=O)CCl [compound 10]
Assay: probe-labelled cysteine peptide fold change vs DMSO (competition) (log2 fold change); higher = less target engagement (more negative = stronger competition)
Conditions: THP-1, incubation time: 4 h
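Also: competitive profiling in live THP-1 cells: cysteine peptides tagged with an iodoacetamide desthiobiotin (IA-DTB) probe, intensity after compound treatment relative to DMSO-treated cells.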

Sequence of UniProt Q9Y678 (Q9Y678 whole entry, looked up): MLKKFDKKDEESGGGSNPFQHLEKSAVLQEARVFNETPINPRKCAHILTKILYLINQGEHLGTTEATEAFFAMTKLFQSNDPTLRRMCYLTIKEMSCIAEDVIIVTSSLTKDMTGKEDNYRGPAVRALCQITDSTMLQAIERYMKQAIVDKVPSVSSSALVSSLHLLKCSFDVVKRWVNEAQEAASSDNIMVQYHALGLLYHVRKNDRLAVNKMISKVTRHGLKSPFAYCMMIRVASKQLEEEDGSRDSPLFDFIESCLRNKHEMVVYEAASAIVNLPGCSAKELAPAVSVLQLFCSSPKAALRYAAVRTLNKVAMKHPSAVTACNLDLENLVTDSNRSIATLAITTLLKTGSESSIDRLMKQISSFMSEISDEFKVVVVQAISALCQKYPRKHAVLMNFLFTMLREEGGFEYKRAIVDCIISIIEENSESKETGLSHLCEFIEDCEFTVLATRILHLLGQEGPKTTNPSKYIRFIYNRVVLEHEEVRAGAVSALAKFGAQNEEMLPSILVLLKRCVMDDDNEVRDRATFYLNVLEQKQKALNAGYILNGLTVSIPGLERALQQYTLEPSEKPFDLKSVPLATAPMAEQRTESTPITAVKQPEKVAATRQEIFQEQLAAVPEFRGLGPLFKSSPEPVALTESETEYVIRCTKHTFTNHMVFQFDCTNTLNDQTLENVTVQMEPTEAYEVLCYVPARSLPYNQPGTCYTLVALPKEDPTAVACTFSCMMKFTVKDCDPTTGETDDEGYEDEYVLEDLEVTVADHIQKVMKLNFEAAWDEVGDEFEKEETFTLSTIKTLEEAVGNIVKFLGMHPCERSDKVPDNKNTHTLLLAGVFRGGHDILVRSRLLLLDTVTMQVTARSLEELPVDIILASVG
Sequence of UniProt Q7Z401 (Q7Z401 whole entry, looked up): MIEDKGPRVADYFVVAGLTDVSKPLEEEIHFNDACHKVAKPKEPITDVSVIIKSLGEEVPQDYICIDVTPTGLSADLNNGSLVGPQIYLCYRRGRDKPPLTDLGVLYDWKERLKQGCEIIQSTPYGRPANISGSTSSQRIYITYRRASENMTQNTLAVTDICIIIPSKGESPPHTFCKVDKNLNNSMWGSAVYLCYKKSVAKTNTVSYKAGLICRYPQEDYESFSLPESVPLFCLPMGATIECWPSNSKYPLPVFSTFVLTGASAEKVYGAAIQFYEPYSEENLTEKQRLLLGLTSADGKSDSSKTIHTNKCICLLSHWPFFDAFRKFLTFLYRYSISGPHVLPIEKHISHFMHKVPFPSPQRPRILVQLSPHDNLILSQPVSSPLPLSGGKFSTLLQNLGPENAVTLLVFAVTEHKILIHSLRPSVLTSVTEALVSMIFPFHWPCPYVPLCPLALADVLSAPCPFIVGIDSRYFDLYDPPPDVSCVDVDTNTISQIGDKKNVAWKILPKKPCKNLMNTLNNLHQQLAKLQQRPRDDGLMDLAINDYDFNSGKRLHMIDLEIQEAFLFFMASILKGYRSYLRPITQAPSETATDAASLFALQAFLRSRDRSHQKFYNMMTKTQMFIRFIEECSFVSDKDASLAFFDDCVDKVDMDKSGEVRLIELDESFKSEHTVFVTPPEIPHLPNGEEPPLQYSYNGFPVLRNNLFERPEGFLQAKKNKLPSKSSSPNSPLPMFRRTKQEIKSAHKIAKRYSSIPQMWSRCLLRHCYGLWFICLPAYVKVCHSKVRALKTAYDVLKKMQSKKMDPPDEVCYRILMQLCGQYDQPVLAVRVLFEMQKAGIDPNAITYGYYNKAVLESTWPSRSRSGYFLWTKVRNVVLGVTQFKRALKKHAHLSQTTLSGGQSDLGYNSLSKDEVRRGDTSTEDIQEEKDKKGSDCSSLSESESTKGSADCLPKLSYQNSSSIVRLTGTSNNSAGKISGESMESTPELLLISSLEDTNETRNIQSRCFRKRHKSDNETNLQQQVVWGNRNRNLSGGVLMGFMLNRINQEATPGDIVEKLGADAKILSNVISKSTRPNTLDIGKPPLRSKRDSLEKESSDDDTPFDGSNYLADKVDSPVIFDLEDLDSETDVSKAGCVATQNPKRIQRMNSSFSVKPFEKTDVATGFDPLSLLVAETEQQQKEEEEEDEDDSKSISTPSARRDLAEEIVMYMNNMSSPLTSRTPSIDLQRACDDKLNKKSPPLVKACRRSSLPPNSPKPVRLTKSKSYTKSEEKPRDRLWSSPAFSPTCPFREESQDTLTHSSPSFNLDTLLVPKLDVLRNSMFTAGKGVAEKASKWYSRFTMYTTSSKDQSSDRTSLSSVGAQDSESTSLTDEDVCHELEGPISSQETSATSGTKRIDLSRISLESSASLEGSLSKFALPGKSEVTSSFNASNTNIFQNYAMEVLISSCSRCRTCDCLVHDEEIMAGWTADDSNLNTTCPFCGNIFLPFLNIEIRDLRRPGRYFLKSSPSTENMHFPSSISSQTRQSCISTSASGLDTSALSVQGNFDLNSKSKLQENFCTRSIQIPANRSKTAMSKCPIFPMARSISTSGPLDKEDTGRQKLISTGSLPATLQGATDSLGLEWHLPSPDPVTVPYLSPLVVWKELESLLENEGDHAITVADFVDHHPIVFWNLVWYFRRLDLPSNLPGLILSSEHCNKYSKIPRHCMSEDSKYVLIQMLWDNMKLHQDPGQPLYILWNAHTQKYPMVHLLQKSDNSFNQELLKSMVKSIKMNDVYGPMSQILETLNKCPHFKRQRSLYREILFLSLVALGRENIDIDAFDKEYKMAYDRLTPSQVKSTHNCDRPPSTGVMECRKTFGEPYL
Sequence of UniProt P04839 (P04839 whole entry, looked up): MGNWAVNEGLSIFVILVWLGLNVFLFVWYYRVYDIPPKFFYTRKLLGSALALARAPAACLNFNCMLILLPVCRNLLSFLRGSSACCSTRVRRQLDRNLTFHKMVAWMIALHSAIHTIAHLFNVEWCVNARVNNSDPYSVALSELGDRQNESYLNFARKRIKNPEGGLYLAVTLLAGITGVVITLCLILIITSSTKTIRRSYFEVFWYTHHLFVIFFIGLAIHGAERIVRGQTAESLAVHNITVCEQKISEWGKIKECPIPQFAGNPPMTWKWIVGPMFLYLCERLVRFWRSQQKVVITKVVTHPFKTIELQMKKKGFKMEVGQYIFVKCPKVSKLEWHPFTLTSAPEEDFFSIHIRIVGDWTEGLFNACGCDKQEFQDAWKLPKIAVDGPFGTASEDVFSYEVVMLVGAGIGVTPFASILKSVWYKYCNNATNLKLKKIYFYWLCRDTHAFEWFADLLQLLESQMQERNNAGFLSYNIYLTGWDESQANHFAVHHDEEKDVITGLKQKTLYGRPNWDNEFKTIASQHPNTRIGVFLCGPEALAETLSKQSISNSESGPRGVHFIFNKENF
Sequence of UniProt P50238 (P50238 whole entry, looked up): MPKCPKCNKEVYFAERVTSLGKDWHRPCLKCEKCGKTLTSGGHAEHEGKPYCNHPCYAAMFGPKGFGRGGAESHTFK
Sequence of UniProt Q14562 (Q14562 whole entry, looked up): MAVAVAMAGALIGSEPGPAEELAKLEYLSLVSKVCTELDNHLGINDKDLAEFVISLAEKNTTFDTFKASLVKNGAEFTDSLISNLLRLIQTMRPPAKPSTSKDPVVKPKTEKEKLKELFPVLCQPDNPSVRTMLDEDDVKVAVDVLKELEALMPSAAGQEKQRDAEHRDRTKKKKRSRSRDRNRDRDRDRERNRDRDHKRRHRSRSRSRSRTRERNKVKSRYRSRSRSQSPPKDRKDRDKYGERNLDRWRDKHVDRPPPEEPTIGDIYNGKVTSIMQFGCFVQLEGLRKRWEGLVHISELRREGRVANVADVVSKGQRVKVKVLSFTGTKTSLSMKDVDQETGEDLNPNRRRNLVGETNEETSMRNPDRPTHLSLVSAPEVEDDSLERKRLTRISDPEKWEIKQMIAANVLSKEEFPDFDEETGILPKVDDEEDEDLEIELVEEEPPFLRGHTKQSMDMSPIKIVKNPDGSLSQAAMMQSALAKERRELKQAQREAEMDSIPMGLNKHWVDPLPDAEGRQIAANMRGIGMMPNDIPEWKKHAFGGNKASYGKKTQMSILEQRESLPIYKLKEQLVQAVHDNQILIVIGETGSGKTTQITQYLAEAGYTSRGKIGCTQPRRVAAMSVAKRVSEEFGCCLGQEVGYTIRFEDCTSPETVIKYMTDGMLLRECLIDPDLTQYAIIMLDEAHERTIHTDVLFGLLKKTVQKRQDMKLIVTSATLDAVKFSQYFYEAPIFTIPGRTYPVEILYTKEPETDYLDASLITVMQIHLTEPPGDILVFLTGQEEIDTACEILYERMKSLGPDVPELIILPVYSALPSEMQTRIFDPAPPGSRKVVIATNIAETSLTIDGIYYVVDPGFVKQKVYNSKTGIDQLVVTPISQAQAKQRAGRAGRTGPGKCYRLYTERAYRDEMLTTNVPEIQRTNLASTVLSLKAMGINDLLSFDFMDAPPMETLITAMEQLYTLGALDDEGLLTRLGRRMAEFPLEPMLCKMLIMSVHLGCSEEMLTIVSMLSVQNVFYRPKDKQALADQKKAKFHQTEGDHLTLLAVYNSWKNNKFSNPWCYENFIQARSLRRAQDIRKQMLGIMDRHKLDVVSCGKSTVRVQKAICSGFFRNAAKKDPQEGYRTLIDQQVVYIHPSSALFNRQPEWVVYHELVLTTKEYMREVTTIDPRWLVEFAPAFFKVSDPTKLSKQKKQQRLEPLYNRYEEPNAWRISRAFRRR
Sequence of UniProt P25685 (P25685 whole entry, looked up): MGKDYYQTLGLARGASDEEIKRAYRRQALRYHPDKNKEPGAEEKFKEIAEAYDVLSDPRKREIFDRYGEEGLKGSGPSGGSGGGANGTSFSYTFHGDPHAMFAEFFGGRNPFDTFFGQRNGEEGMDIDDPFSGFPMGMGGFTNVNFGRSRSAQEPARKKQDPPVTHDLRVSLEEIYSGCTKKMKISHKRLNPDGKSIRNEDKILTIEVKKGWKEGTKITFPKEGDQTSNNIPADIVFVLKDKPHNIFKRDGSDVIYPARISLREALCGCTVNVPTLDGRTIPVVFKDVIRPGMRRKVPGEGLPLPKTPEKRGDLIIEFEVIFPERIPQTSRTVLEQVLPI

| Target | probe-labelled cysteine peptide fold change (10 µM) | probe-labelled cysteine peptide fold change (50 µM) |
| --- | --- | --- |
| DHX9_Q08211_1099_LQISHEAAACITGLR (UniProt Q08211) | 0.136 | 0.171 |
| CROT_Q9UKG9_584_SCPETDAEK (UniProt Q9UKG9) | -0.0249 | 0.181 |
| COPG1_Q9Y678_440_ETGLSHLCEFIEDCEFTVLATR (UniProt Q9Y678) | 0.0873 | 0.125 |
| DENND4A_Q7Z401_35_PLEEEIHFNDACHK (UniProt Q7Z401) | -0.0984 | -0.131 |
| DDX50_Q9BQ39_242_LSVACFYGGTSYQSQINHIR (UniProt Q9BQ39) | 0.333 | -0.294 |
| COLGALT1_Q8NBJ5_283_QAEVQMYVCNK (UniProt Q8NBJ5) | 0.265 | 0.751 |
| CRIP1_P50238_52+56_PYCNHPCYAAMFGPK (UniProt P50238) | 0.0432 | -0.424 |
| CSMD2_Q7Z408-3_2_CDAHLR (UniProt Q7Z408) | 0.077 | -2.14 |
| CXXC1_Q9P0U4_38_KPDINCFMIGCDNCNEWFHGDCIR (UniProt Q9P0U4) | 0.0402 | -1.06 |
| CSRP1_P21291_167_GLESTTLADKDGEIYCK (UniProt P21291) | -0.0814 | -1.06 |
| CTPS1_P17812_30_SCGLHVTSIK (UniProt P17812) | 0.14 | 0.147 |
| DCAF8_Q5TAQ9_256_FLPNSGDSTLAMCAR (UniProt Q5TAQ9) | -0.0556 | -0.22 |
| CPSF3_Q9UKF6_626_RLEIMLQDIFGEDCVSVK (UniProt Q9UKF6) | -0.0218 | 0.198 |
| DNAJB1_P25685_179_VSLEEIYSGCTK (UniProt P25685) | -0.0218 | 0.255 |
| CTSG_P08311_142_AQEGLRPGTLCTVAGWGR (UniProt P08311) | -0.0347 | -0.0423 |
| DHX16_O60231_932_VEVGLSSCQGDYIR (UniProt O60231) | -0.184 | 0.119 |
| CNPY2_Q9Y2B0_28_SQDLHCGACR (UniProt Q9Y2B0) | -0.272 | -0.187 |
| DENND3_A2RUS2_1094_DTSTSFLAFQLLPEEEQLWAACAGR (UniProt A2RUS2) | 1.07 | 1.16 |
| DHX8_Q14562_1108_AICSGFFR (UniProt Q14562) | -0.267 | 0.29 |
| CYBB_P04839_369_IVGDWTEGLFNACGCDK (UniProt P04839) | -0.0879 | 0.149 |
| DDX17_Q92841_319_CTYLVLDEADRMLDMGFEPQIR (UniProt Q92841) | 0.023 | -0.374 |
